Reference: PubChem BioAssay (Tox21)
Where “and” joins values, the source holds several entries; their conditions need not be identical. Equal values may be shown once. Records with an inconclusive call do not appear. Where a call stands in place of a potency, no number is given. Some compounds were tested as several samples or in several runs, with calls that do not always agree. Calls of active or inactive are those of the source. Unless noted, calls follow the shape of the dose curve; as a rule, active = well fitted curve in the direction sought with a large enough effect in the repeat runs; inconclusive = weak or mixed curves; inactive = no such curve, though single readings can be large; an effect the other way counts as inactive or inconclusive.

How the values were obtained:
[1] = qHTS assay to identify small molecule antagonists of the sonic hedgehog signaling (Shh) pathway (AID 1259369; calls by dose curve; also: nearly all actives have a fitted effect of over 45% in size; also: potency is read from the fitted curve at half-maximal effect)
Method in brief: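 Antagonist mode: compound added to 3T3 Gli1-Luc cells followed by conditioned-medium stimulation, 24 h at 37 C, 5% CO2. Inhibition taken as loss of Gli1-driven luciferase luminescence.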

[2] = target: Estrogen receptor beta (Homo sapiens) (UniProt Q92731); assay: qHTS assay to identify small molecule agonists of the estrogen receptor beta (ER-beta) signaling pathway (AID 1259377; active = well fitted activation curve with a large enough effect in the signal ratio in the repeat runs, not every such curve was filed as active; the % refers to the signal ratio)
Estrogen receptor beta (Homo sapiens), sequence (Q92731 whole entry, looked up): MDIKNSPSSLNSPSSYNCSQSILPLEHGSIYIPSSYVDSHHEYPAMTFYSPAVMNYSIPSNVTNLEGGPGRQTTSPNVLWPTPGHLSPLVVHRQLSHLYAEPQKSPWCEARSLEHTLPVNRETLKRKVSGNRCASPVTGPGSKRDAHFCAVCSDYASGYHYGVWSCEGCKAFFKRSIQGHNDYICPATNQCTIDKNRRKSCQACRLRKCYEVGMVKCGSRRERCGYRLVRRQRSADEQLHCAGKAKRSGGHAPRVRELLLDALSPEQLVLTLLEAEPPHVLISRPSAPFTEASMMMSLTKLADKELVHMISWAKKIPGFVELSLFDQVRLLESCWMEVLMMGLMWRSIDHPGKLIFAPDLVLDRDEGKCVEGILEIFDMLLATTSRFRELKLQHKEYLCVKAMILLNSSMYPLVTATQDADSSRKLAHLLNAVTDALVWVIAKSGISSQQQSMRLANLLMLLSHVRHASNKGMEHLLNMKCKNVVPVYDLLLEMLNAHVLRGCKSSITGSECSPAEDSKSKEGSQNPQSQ
Method in brief: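 Read-out: beta-lactamase FRET fluorescence. Cell line: ER-beta-UAS-bla HEK293T in 2% charcoal-stripped FBS. Exposure: 16 hr at 37C. Substrate step: 2 h at room temperature.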

[3] = target: Estrogen receptor beta (Homo sapiens) (UniProt Q92731); assay: qHTS assay to identify small molecule antagonists of the estrogen receptor beta (ER-beta) signaling pathway (AID 1259378; active = well fitted inhibition curve with a large enough effect in the signal ratio in the repeat runs, not every such curve was filed as active; the % refers to the signal ratio; also: potency is read from the fitted curve at half-maximal effect)
Method in brief: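 ER-beta-UAS-bla HEK293T (GripTite) cells in 2% charcoal-stripped FBS medium were preincubated 6 hr at 37C, dosed with compound, then stimulated with 1 nM E2 (final) for 16 hr; beta-lactamase reporter read by B/G FRET fluorescence after 2 hr substrate loading.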

[4] = qHTS assay to identify small molecule agonists of the androgen receptor (AR) signaling pathway in the presence of an antagonist - cell viability counter screen (AID 1259379); also: nearly all actives have a fitted effect of over 25% in size; also: potency is read from the fitted curve at half-maximal effect
Method in brief: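 Cytotoxicity counter-screen run in the same wells as the nilutamide-challenged (3.0 µM final) AR agonist assay in MDA-kb2 cells. Compounds tested at 15 concentrations for 16 h, 37 °C without CO2; CellTiter-Fluor fluorescence read.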

[5] = qHTS assay to identify small molecule agonists of the estrogen receptor beta (ER-beta) signaling pathway - cell viability counter screen (AID 1259380); also: nearly all actives have a fitted effect of over 30% in size; also: potency is read from the fitted curve at half-maximal effect
Method in brief: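 Cell viability counter screen: CellTiter-Glo luminescence (30 min, room temperature) measured in the same wells as the beta-lactamase readout, after 16 hr compound exposure at 37C of ER-beta-bla HEK293T cells in 2% charcoal-stripped FBS medium.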

[6] = target: Androgen receptor (Homo sapiens) (UniProt P10275); assay: qHTS assay to identify small molecule agonists of the androgen receptor (AR) signaling pathway in the presence of an antagonist (AID 1259381; calls by dose curve; also: nearly all actives have a fitted effect of over 15% in size)
Androgen receptor (Homo sapiens), sequence (P10275 whole entry, looked up): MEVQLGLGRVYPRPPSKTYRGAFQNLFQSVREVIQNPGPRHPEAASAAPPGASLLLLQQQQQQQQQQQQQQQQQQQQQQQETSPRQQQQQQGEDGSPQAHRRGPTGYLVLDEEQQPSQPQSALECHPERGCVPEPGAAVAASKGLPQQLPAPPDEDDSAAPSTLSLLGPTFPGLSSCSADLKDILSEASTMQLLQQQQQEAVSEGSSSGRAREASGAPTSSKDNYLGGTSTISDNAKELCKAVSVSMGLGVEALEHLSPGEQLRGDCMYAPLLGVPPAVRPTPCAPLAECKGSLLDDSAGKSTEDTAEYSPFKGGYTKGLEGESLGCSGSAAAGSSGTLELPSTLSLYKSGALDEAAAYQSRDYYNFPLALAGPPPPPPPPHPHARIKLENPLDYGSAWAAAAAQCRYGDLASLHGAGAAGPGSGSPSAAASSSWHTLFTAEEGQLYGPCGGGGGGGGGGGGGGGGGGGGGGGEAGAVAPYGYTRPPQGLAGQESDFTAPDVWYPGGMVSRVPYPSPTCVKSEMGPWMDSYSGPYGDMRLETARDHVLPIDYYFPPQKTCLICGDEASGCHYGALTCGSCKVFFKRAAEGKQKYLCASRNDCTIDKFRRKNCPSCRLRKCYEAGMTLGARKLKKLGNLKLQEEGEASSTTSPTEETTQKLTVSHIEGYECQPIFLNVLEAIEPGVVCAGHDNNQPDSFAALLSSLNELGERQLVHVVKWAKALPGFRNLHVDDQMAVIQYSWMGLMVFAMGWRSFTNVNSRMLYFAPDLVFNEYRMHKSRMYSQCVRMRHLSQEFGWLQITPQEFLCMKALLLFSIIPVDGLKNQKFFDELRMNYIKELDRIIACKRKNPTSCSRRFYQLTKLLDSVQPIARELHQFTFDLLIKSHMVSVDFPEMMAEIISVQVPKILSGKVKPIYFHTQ
Method in brief: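 Agonist-mode confirmation run against 3.0 uM final nilutamide: compounds titrated at 15 concentrations onto MDA-kb2 MMTV-luciferase reporter cells. Luminescence measured with ONE-Glo following 16 hr incubation, 37C, 0% CO2.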

[7] = qHTS assay to identify small molecule antagonists of the estrogen receptor beta (ER-beta) signaling pathway - cell viability counter screen (AID 1259382); also: nearly all actives have a fitted effect of over 55% in size; also: potency is read from the fitted curve at half-maximal effect
Method in brief: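 Cytotoxicity was measured in the same wells by CellTiter-Glo luminescence after 30 min at room temperature. Cells were ER-beta-bla HEK293T in charcoal-stripped serum, given compound together with 1 nM E2 and incubated 16 h at 37C.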

[8] = target: Estrogen receptor (Homo sapiens) (UniProt P03372); assay: qHTS assay to identify small molecule agonists of the estrogen receptor alpha (ER-alpha) signaling pathway in the presence of an antagonist (AID 1259383; calls by dose curve; also: top concentration of the series differs between compounds; nearly all actives have a fitted effect of over 15% in size)
Estrogen receptor (Homo sapiens), sequence (P03372 whole entry, looked up): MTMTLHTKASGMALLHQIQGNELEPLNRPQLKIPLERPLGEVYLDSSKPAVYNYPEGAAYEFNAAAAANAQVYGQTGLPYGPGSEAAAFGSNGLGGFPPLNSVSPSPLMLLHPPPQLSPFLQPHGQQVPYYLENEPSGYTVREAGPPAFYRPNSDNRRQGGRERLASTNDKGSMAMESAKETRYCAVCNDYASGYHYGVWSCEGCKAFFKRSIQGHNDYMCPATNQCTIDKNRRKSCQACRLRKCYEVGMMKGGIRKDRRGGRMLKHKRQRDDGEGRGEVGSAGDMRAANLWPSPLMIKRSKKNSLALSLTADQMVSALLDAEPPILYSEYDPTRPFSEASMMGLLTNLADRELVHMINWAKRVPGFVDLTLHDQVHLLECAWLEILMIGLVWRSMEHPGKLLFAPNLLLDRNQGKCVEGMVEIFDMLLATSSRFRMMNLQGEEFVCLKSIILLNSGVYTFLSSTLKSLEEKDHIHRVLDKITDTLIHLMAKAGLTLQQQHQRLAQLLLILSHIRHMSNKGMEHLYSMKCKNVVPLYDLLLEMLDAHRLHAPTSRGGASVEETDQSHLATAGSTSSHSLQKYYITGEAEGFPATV
Method in brief: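 Agonist-mode confirmation run in the presence of 10.0nM (final) ICI-182,780 antagonist. The reporter was ERE-driven luciferase in VM7Luc4E2 cells, grown in charcoal-stripped serum. Cells were exposed to 15-concentration compound series for 22hr, then ONE-Glo luminescence was read.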

[9] = qHTS assay to identify small molecule agonists or antagonists of the thyroid stimulating hormone receptor (TSHR) signaling pathway - wild type cell line counter screen (AID 1259384; calls by dose curve)
Method in brief: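 Wild-type HEK293 cells were plated 18 h at 37 C/5% CO2, pin-dosed with compound plus Ro20-1724 medium, held 30 min at room temperature, then given cAMP-d2 and anti-cAMP-cryptate; fluorescence was read after 1 h. Fifteen concentrations, triplicate.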

[10] = target: Thyrotropin receptor (Homo sapiens) (UniProt P16473); assay: qHTS assay to identify small molecule antagonists of the thyroid stimulating hormone receptor (TSHR) signaling pathway (AID 1259385; calls by dose curve; also: nearly all actives have a fitted effect of over 20% in size)
Thyrotropin receptor (Homo sapiens), sequence (P16473 whole entry, looked up): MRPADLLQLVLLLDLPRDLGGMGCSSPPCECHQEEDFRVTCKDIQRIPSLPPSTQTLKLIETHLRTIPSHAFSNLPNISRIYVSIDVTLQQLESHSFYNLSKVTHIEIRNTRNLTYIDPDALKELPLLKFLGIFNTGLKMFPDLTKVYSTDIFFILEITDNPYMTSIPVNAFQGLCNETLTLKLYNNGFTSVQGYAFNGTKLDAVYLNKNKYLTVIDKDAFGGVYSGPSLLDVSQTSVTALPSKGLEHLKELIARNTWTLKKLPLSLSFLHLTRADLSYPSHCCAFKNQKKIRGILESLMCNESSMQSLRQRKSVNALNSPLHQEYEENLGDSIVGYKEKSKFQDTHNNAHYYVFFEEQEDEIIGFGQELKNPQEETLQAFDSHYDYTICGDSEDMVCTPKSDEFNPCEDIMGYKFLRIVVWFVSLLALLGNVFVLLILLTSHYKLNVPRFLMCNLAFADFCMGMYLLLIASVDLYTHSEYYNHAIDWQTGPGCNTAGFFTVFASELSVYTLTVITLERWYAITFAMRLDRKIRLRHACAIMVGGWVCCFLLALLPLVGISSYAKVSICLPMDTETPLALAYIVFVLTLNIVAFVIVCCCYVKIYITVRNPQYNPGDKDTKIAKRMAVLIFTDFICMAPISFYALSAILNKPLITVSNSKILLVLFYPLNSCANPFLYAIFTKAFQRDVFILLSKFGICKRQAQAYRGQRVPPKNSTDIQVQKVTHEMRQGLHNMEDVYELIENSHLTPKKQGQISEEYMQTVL
Method in brief: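 TSHR-HEK293 cells were plated and held 18 h at 37C/5% CO2, then given compound plus Ro20-1724 and stimulated with TSH at 1.5 ng/mL final. After 30 min at room temperature, cAMP was detected with cAMP-d2/anti-cAMP-cryptate (1 h) by fluorescence.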

[11] = target: Progesterone receptor (Homo sapiens) (UniProt P06401); assay: qHTS assay to identify small molecule agonists of the progesterone receptor (PR) signaling pathway (AID 1346784; calls by dose curve; also: nearly all actives have a fitted effect of over 30% in size)
Progesterone receptor (Homo sapiens), sequence (P06401 whole entry, looked up): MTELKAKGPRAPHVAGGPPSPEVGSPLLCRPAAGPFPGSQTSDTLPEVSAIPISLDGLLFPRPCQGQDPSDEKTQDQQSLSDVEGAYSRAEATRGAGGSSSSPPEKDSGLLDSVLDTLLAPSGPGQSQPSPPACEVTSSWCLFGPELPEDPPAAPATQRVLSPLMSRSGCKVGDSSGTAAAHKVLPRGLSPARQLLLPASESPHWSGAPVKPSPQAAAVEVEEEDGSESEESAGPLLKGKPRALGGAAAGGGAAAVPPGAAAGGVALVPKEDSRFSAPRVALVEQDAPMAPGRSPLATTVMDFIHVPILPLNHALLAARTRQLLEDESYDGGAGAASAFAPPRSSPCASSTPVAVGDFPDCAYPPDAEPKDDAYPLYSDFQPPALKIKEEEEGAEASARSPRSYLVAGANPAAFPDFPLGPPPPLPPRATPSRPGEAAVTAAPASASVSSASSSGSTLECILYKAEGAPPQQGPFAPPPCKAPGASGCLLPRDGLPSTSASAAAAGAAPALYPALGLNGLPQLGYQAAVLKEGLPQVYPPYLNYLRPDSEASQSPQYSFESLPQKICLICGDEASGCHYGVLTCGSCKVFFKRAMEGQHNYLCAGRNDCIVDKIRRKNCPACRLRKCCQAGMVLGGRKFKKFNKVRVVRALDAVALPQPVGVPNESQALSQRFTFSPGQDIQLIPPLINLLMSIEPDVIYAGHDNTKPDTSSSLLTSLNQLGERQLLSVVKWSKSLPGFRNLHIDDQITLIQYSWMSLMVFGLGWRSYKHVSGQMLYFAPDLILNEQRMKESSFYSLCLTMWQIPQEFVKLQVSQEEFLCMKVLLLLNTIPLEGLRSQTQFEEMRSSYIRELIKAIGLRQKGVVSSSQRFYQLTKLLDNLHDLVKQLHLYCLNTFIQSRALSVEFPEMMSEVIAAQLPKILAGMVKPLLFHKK
Method in brief: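 Compounds were tested for PR agonism in HEK 293T cells bearing a beta-lactamase gene under UAS control. Treatment lasted 16 hr at 37C; signal came from fluorescence of a FRET substrate.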

[12] = target: Progesterone receptor (Homo sapiens) (UniProt P06401); assay: qHTS assay to identify small molecule antagonists of the progesterone receptor (PR) signaling pathway (AID 1346795; active = well fitted inhibition curve with a large enough effect in the signal ratio in the repeat runs, not every such curve was filed as active; the % refers to the signal ratio; also: potency is read from the fitted curve at half-maximal effect)
Method in brief: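 In HEK293T cells bearing the PR-UAS-bla reporter, compound effects on promegestone-driven (1 nM) beta-lactamase expression are assessed after 16 hr using a fluorescent FRET substrate incubated 2 hr at room temperature.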

[13] = qHTS assay to identify small molecule antagonists of the progesterone receptor (PR) signaling pathway - cell viability counter screen (AID 1346798); also: nearly all actives have a fitted effect of over 50% in size; also: potency is read from the fitted curve at half-maximal effect
Method in brief: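 Following a 4 hr attachment, PR-UAS-bla HEK293T cells in charcoal-stripped FBS medium were exposed to compounds with R5020 for 16 hr; CellTiter-Glo was added and luminescence read after 30 min at room temperature.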

[14] = qHTS assay to identify small molecule agonists of the progesterone receptor (PR) signaling pathway - cell viability counter screen (AID 1346799; calls by dose curve; also: nearly all actives have a fitted effect of over 45% in size; also: potency is read from the fitted curve at half-maximal effect)
Method in brief: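 Here, 3,000 PR-UAS-bla HEK293T cells per well were treated with compounds for 16 hr after a 6 hr preincubation at 37C and 5% CO2; cell viability is the CellTiter-Glo luminescence signal.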

[15] = qHTS assay to identify small molecule antagonists of the TGF-beta/Smad signaling pathway - cell viability counter screen (AID 1346824); also: nearly all actives have a fitted effect of over 50% in size
Method in brief: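 SBE-bla HEK 293T cells were plated overnight at 37 C, then given compounds in DMSO plus TGF-beta1 (added as 0.25 ng/mL solution) for 5 hr. After the bla read, CellTiter-Glo was added to the same wells and luminescence read after 30 min at room temperature.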

[16] = qHTS assay to identify small molecule agonists of the TGF-beta/Smad signaling pathway - cell viability counter screen (AID 1346829); also: top concentration of the series differs between compounds; nearly all actives have a fitted effect of over 45% in size
Method in brief: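 Tox21 qHTS format: SBE-bla HEK 293T cells treated with DMSO-dissolved compounds for 5 hr; CellTiter-Glo luminescence after 30 min at room temperature.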

[17] = qHTS assay to identify small molecule agonists of the TGF-beta/Smad signaling pathway (AID 1346859; active = well fitted activation curve with a large enough effect in the signal ratio in the repeat runs, not every such curve was filed as active; the % refers to the signal ratio; also: series mostly up to about 77 µM)
Method in brief: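 Each well held 4,000 SBE-bla HEK 293T cells incubated overnight before compound addition; 5 hr later the cleavable FRET substrate went on for 2 hr at room temperature, and fluorescence was read at two emissions.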

[18] = target: Thyrotropin-releasing hormone receptor (Homo sapiens) (UniProt P34981); assay: qHTS assay to identify small molecule antagonists of the thyrotropin-releasing hormone receptor (TRHR) signaling pathway (AID 1346877; active = well fitted inhibition curve with a large enough effect in the repeat runs, not every such curve was filed as active; also: series mostly up to about 51 µM)
Thyrotropin-releasing hormone receptor (Homo sapiens), sequence (P34981 whole entry, looked up): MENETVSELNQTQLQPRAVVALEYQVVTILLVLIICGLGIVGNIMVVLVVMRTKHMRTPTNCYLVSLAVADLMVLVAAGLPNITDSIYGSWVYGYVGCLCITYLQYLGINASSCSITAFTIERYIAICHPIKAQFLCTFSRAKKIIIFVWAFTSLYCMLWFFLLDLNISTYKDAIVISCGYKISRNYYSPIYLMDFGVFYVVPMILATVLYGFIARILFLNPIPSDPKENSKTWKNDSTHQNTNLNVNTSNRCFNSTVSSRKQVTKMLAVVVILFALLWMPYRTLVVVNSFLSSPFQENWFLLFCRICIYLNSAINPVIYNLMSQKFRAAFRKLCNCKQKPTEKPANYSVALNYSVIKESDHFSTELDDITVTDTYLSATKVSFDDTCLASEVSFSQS
Method in brief: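 Antagonist mode: after a 5 min room-temperature compound exposure, cells were stimulated with 1 nM (final) TRH. Dye-loaded TRHR-HEK293 cells were used, and calcium-dependent fluorescence was followed for 3 min, with 15-point titrations run in triplicate.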

[19] = target: Thyrotropin-releasing hormone receptor (Homo sapiens) (UniProt P34981); assay: qHTS assay to identify small molecule agonists of the thyrotropin-releasing hormone receptor (TRHR) signaling pathway (AID 1346891; calls by dose curve; also: series mostly up to about 58 µM)
Method in brief: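 Screening of agonists relied on calcium signalling in HEK293 cells expressing human TRHR: dye loading 2 h at 37 °C preceded compound addition and a 3-min fluorescence time course.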

[20] = qHTS assay to identify small molecule agonists of the estrogen receptor alpha (ER-alpha) signaling pathway in the presence of an antagonist - cell viability counter screen (AID 1259386); also: series mostly up to about 92 µM; nearly all actives have a fitted effect of over 30% in size
Method in brief: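 Compounds tested at 15 concentrations for 22 h at 37C alongside 10.0nM (final) ICI-182,780 antagonist, in VM7Luc4E2 cells grown in phenol red-free, charcoal-stripped medium. Viability read by CellTiter-Fluor fluorescence after 1 h reagent incubation.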

Row | SMILES | Potency [1] | Potency [2] | Potency [3] | Potency [4] | Potency [5] | outcome [6] | Potency [7] | Potency [8] | outcome [9] | Potency [10] | Potency [11] | Potency [12] | Potency [13] | Potency [14] | Potency [15] | Potency [16] | outcome [17] | Potency [18] | Potency [19] | Potency [20]
1 | Cc1ccc2c(n1)Oc1ccc(C(C)C(=O)OCC(=O)N(C)C)cc1C2 (centres undefined) | inactive | inactive | inactive | inactive | inactive | inactive | inactive | inactive | inactive | inactive | inactive | inactive | inactive | inactive | inactive | inactive | inactive | inactive | inactive | –
2 | S=C(NC1CCCCC1)NC1CCCCC1 | 24.3 µM (active) | inactive | 6.11 µM (active) | inactive | inactive | – | inactive | inactive | inactive | inactive | inactive | 3.44 µM (active) | 6 µM (active) and 3.86 µM (active) | 7.7 µM (active) | inactive | inactive | inactive | – | – | –
3 | C[C@]12CCC(=O)C=C1CC[C@@H]1[C@@H]2C(=O)C[C@@]2(C)[C@H]1CC[C@]2(O)C(=O)CO | 54.5 µM (active) and inactive | inactive | inactive | inactive | inactive | – | inactive | inactive | – | – | – | 11.9 µM (active) | inactive | – | inactive | inactive | inactive | – | – | inactive
4 | CCCCC(CC)COP(=O)(OCC(CC)CCCC)OCC(CC)CCCC (centres undefined) | inactive | inactive | inactive | inactive | inactive | – | inactive | – | inactive | inactive | inactive | inactive | inactive | – | inactive | inactive | inactive | inactive | inactive | inactive
5 | NC=O | inactive | inactive | inactive | inactive | inactive | – | inactive | – | – | – | inactive | inactive | inactive | – | inactive | inactive | inactive | – | – | –
6 | Nc1ccc(S(=O)(=O)Nc2cnc3ccccc3n2)cc1 | inactive | inactive | inactive | inactive | inactive | – | inactive | – | inactive | inactive | inactive | inactive | inactive | – | inactive | inactive | inactive | – | – | inactive
7 | CCCCc1oc2ccccc2c1C(=O)c1cc(I)c(OCCN(CC)CC)c(I)c1 | 43.6 µM (active) and inactive | inactive | 21.9 µM (active) and 26.6 µM (active) | 43.6 µM (active) and 33.5 µM (active) | 19.5 µM (active) and 29.8 µM (active) | – | 19.5 µM (active) and 26.6 µM (active) | inactive | inactive | inactive | inactive | – | 24.5 µM (active) and 11.9 µM (active) | 19.5 µM (active) and 13.3 µM (active) | inactive | – | inactive | inactive | inactive | inactive
8 | NNc1ccc(C(=O)O)cc1 | inactive | inactive | inactive | inactive | inactive | – | inactive | – | inactive | inactive | – | – | inactive | inactive | inactive | inactive | inactive | inactive | inactive | inactive
9 | C=C(C)C(=O)OCCOC(=O)C(=C)C | inactive | inactive | inactive | inactive | inactive | inactive | inactive | inactive | inactive | inactive | inactive | inactive | inactive | – | inactive | inactive | inactive | inactive | inactive | –
10 | COC(C)COC(C)COC(C)CO (centres undefined) | inactive | inactive | inactive | inactive | inactive | inactive | – | inactive | inactive | inactive | inactive | inactive | inactive | inactive | inactive | inactive | inactive | inactive | inactive | inactive
11 | O=c1oc(=O)c2cc3c(=O)oc(=O)c3cc12 | inactive | inactive | inactive | inactive | inactive | – | inactive | – | – | – | inactive | inactive | inactive | inactive | inactive | inactive | inactive | inactive | inactive | inactive
12 | Nc1ncnc2nc[nH]c12 | inactive | inactive | inactive | inactive | inactive | – | inactive | inactive | inactive | inactive | inactive | inactive | inactive | – | inactive | inactive | inactive | – | – | inactive
13 | O=[N+]([O-])c1ccc2c(c1)Cc1ccccc1-2 | inactive | inactive | inactive | inactive | inactive | – | inactive | inactive | inactive | inactive | inactive | – | inactive | inactive | inactive | inactive | inactive | – | – | –
14 | CC(C(=O)O)c1cccc(C(=O)c2ccccc2)c1 (centres undefined) | inactive | inactive | inactive | inactive | inactive | – | inactive | inactive | inactive | inactive | inactive | inactive | inactive | inactive | inactive | inactive | – | inactive | inactive | inactive
15 | CC(=O)O[C@]1(C(C)=O)CC[C@H]2[C@@H]3C=C(Cl)C4=CC(=O)[C@@H]5C[C@@H]5[C@]4(C)[C@H]3CC[C@@]21C | 4.32 µM (active) and 27.3 µM (active) and inactive | inactive | 54.5 µM (active) | inactive | inactive | – | inactive | – | inactive | inactive | – | – | inactive | – | inactive | inactive | – | – | – | inactive
